In PubChem BioAssay AID1159580 (chemical genetic matrix, 2015):
Several values for one entry are separate records, joined by “and”; a condition that tells them apart may be missing. Identical values can stand only once. Screen size: about 5,500 compounds; about 2,000 (36%) were called active. About 18% were inconclusive and are not listed. Some of the results follow. Values without a mark were called inactive. Rule as the data show it: active = normalized growth mostly below about 0.91 (no sharp cut-off); inconclusive = no clear call, values can overlap the other calls; inactive = mostly above about 0.92.

Assay: chemical genetic growth profiling, strain panel (AID 1159580);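 also: tested at 20 µM; growth read once vehicle control cultures reached saturation at 30 °C; 1 = growth at the plate median or of vehicle wells; lower values mean less growth of the strain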
Conditions: S. cerevisiae deletion strains, growth OD

Question: Which normalized growth (locus YAL013W, strain DEP1, stronger effect = lower value) does the source give for `CCc1ccc2c(O)c3c(cc2c1C(=O)OC)C(=O)c1c(O)ccc(O)c1C3=O` here?
Answer: 0.989

Question: And the normalized growth (locus YAL021C, strain ccr4, stronger effect = lower value)?
Answer: 0.963

Question: What about the normalized growth (locus YAL026C, strain drs2, stronger effect = lower value) of the same compound?
Answer: 0.915

Question: What about the normalized growth (locus YAL030W, strain snc1, stronger effect = lower value) of the same compound?
Answer: 0.992

Question: And the normalized growth (locus YBL061C, strain skt5, stronger effect = lower value)?
Answer: 0.975

Question: What about the normalized growth (locus YBR009C, strain hhf1, stronger effect = lower value) of the same compound?
Answer: 0.981

Question: What about the normalized growth (locus YBR021W, strain FUR4, stronger effect = lower value) of the same compound?
Answer: 1.02

Question: What about the normalized growth (locus YBR023C, strain chs3, stronger effect = lower value) of the same compound?
Answer: 0.975

Question: And the normalized growth (locus YBR171W, strain sec66, stronger effect = lower value)?
Answer: 0.97

Question: What about the normalized growth (locus YBR229C, strain ROT2, stronger effect = lower value) of the same compound?
Answer: 0.956

Question: What about the normalized growth (locus YBR231C, strain swc5, stronger effect = lower value) of the same compound?
Answer: 0.997

Question: And the normalized growth (locus YBR279W, strain paf1, stronger effect = lower value)?
Answer: 0.99

Question: What about the normalized growth (locus YCL011C, strain gbp2, stronger effect = lower value) of the same compound?
Answer: 0.984

Question: And the normalized growth (locus YCL016C, strain dcc1, stronger effect = lower value)?
Answer: 0.988

Question: What about the normalized growth (locus YCL029C, strain bik1, stronger effect = lower value) of the same compound?
Answer: 0.975

Question: And the normalized growth (locus YCL069W, strain vba3, stronger effect = lower value)?
Answer: 0.981

Question: What about the normalized growth (locus YCR088W, strain abp1, stronger effect = lower value) of the same compound?
Answer: 0.981

Question: What about the normalized growth (locus YDL005C, strain med2, stronger effect = lower value) of the same compound?
Answer: 0.997

Question: And the normalized growth (locus YDL035C, strain GPR1, stronger effect = lower value)?
Answer: 0.984

Question: And the normalized growth (locus YDL040C, strain nat1, stronger effect = lower value)?
Answer: 1

Question: And the normalized growth (locus YDL074C, strain BRE1, stronger effect = lower value)?
Answer: 1.03

Question: And the normalized growth (locus YDL101C, strain DUN1, stronger effect = lower value)?
Answer: 0.978

Question: What about the normalized growth (locus YDL134C, strain PPH21, stronger effect = lower value) of the same compound?
Answer: 0.964

Question: And the normalized growth (locus YDL185W, strain tfp1, stronger effect = lower value)?
Answer: 0.978

Question: What about the normalized growth (locus YDL192W, strain arf1, stronger effect = lower value) of the same compound?
Answer: 0.958

Question: And the normalized growth (locus YDR001C, strain nth1, stronger effect = lower value)?
Answer: 0.972

Question: And the normalized growth (locus YDR069C, strain doa4, stronger effect = lower value)?
Answer: 0.909

Question: And the normalized growth (locus YDR101C, strain arx1, stronger effect = lower value)?
Answer: 1.02

Question: And the normalized growth (locus YDR137W, strain rgp1, stronger effect = lower value)?
Answer: 0.91

Question: And the normalized growth (locus YDR159W, strain sac3, stronger effect = lower value)?
Answer: 0.944

Question: What about the normalized growth (locus YDR162C, strain NBP2, stronger effect = lower value) of the same compound?
Answer: 0.935

Question: And the normalized growth (locus YDR195W, strain ref2)?
Answer: 0.962

Question: And the normalized growth (locus YDR297W, strain sur2, stronger effect = lower value)?
Answer: 0.98

Question: And the normalized growth (locus YDR318W, strain mcm21, stronger effect = lower value)?
Answer: 0.951

Question: And the normalized growth (locus YDR334W, strain swr1, stronger effect = lower value)?
Answer: 0.923

Question: And the normalized growth (locus YDR335W, strain msn5, stronger effect = lower value)?
Answer: 0.971

Question: And the normalized growth (locus YDR388W, stronger effect = lower value)?
Answer: 0.978

Question: What about the normalized growth (locus YDR392W, strain spt3, stronger effect = lower value) of the same compound?
Answer: 0.926

Question: And the normalized growth (locus YDR502C, strain sam2, stronger effect = lower value)?
Answer: 0.974

Question: What about the normalized growth (locus YEL003W, strain gim4, stronger effect = lower value) of the same compound?
Answer: 0.996

Question: And the normalized growth (locus YEL037C, strain rad23, stronger effect = lower value)?
Answer: 0.977

Question: And the normalized growth (locus YEL061C, strain CIN8 (second series), stronger effect = lower value)?
Answer: 0.97

Question: What about the normalized growth (locus YEL061C, strain CIN8, stronger effect = lower value) of the same compound?
Answer: 0.978

Question: What about the normalized growth (locus YER015W, strain faa2, stronger effect = lower value) of the same compound?
Answer: 0.974

Question: And the normalized growth (locus YER016W, strain bim1, stronger effect = lower value)?
Answer: 0.986

Question: What about the normalized growth (locus YER110C, stronger effect = lower value) of the same compound?
Answer: 0.979

Question: What about the normalized growth (locus YER111C, strain swi4, stronger effect = lower value) of the same compound?
Answer: 0.927

Question: What about the normalized growth (locus YER155C, strain BEM2 (second series), stronger effect = lower value) of the same compound?
Answer: 0.909

Question: And the normalized growth (locus YER155C, strain BEM2, stronger effect = lower value)?
Answer: 1

Question: What about the normalized growth (locus YER167W, strain BCK2, stronger effect = lower value) of the same compound?
Answer: 0.987

Question: And the normalized growth (locus YFR010W, strain ubp6, stronger effect = lower value)?
Answer: 0.874 (active)

Question: What about the normalized growth (locus YGL078C, strain dbp3, stronger effect = lower value) of the same compound?
Answer: 1.01

Question: What about the normalized growth (locus YGL086W, strain mad1, stronger effect = lower value) of the same compound?
Answer: 0.987

Question: What about the normalized growth (locus YGL167C, strain pmr1, stronger effect = lower value) of the same compound?
Answer: 0.979

Question: What about the normalized growth (locus YGL173C, strain kem1, stronger effect = lower value) of the same compound?
Answer: 0.972

Question: And the normalized growth (locus YGL227W, strain vid30, stronger effect = lower value)?
Answer: 1

Question: And the normalized growth (locus YGL240W, strain doc1, stronger effect = lower value)?
Answer: 0.978

Question: What about the normalized growth (locus YGL248W, strain PDE1, stronger effect = lower value) of the same compound?
Answer: 0.955

Question: What about the normalized growth (locus YGL253W, strain hxk2, stronger effect = lower value) of the same compound?
Answer: 0.982

Question: And the normalized growth (locus YGR135W, strain pre9, stronger effect = lower value)?
Answer: 0.94

Question: What about the normalized growth (locus YGR252W, strain gcn5, stronger effect = lower value) of the same compound?
Answer: 0.977

Question: And the normalized growth (locus YHR013C, strain ard1, stronger effect = lower value)?
Answer: 0.996

Question: And the normalized growth (locus YHR027C, strain rpn1, stronger effect = lower value)?
Answer: 0.994

Question: And the normalized growth (locus YHR030C, strain SLT2, stronger effect = lower value)?
Answer: 0.986 and 0.951

Question: And the normalized growth (locus YHR079C, strain IRE1 (second series), stronger effect = lower value)?
Answer: 0.997

Question: And the normalized growth (locus YHR079C, strain IRE1, stronger effect = lower value)?
Answer: 0.954

Question: What about the normalized growth (locus YHR094C, strain hxt1, stronger effect = lower value) of the same compound?
Answer: 0.978

Question: And the normalized growth (locus YHR129C, strain ARP1, stronger effect = lower value)?
Answer: 0.978

Question: And the normalized growth (locus YHR142W, strain chs7, stronger effect = lower value)?
Answer: 0.879

Question: And the normalized growth (locus YHR200W, strain rpn10, stronger effect = lower value)?
Answer: 0.963

Question: What about the normalized growth (locus YIL066C, strain RNR3, stronger effect = lower value) of the same compound?
Answer: 0.966

Question: What about the normalized growth (locus YIL073C, strain SPO22, stronger effect = lower value) of the same compound?
Answer: 1.03

Question: And the normalized growth (locus YIL125W, strain kgd1, stronger effect = lower value)?
Answer: 0.989

Question: What about the normalized growth (locus YIR030C, strain dcg1, stronger effect = lower value) of the same compound?
Answer: 0.998

Question: What about the normalized growth (locus YJL092W, strain hpr5, stronger effect = lower value) of the same compound?
Answer: 0.976

Question: And the normalized growth (locus YJL095W, strain BCK1 (second series), stronger effect = lower value)?
Answer: 0.973

Question: And the normalized growth (locus YJL095W, strain BCK1, stronger effect = lower value)?
Answer: 0.928 and 0.964

Question: What about the normalized growth (locus YJL115W, strain asf1, stronger effect = lower value) of the same compound?
Answer: 0.966

Question: What about the normalized growth (locus YJL129C, strain trk1, stronger effect = lower value) of the same compound?
Answer: 0.986

Question: What about the normalized growth (locus YJL134W, strain LCB3, stronger effect = lower value) of the same compound?
Answer: 0.99

Question: And the normalized growth (locus YJL154C, strain vps35, stronger effect = lower value)?
Answer: 0.987

Question: What about the normalized growth (locus YJL164C, strain tpk1, stronger effect = lower value) of the same compound?
Answer: 0.968

Question: And the normalized growth (locus YJL166W, strain qcr8, stronger effect = lower value)?
Answer: 0.961

Question: What about the normalized growth (locus YJL168C, strain set2, stronger effect = lower value) of the same compound?
Answer: 0.982

Question: What about the normalized growth (locus YJL187C, strain SWE1 (second series), stronger effect = lower value) of the same compound?
Answer: 0.959

Question: What about the normalized growth (locus YJL187C, strain SWE1, stronger effect = lower value) of the same compound?
Answer: 0.98

Question: And the normalized growth (locus YJR043C, strain POL32, stronger effect = lower value)?
Answer: 0.979
